Measurements taken from PubChem BioAssay (NCATS).
Records with an inconclusive call do not appear. Active and inactive are the calls of the source. The call rests on the fitted dose curve; in most records, active means well fitted curve in the direction sought with a large enough effect; inconclusive means small, poorly fitted or top-dose-only effect, or another doubt; inactive means no such curve, though single readings can be large; an effect the other way counts as inactive or inconclusive.

Assays:
[1] = tested on: Hek293T; test: Primary qHTS to identify gynecologic anti-cancer compounds using libraries of approved drugs and bioactive compounds (AID 1345084); conditions: Gynecologic cancer cell panel viability, ATPlite luminescence, 48 h, control line for the selectivity index; series mostly up to 57.5 µM; further: nearly all actives have a fitted effect of over 55% in size
Summary of the method: (§1)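 Five-point cytotoxicity, 48 h drug exposure at 37 C, 5% CO2, on cells seeded 16 h beforehand. ATP content read by ATPlite luminescence.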

[2] = tested on: JEG-3; test: as above; conditions: Gynecologic cancer cell panel viability, ATPlite luminescence, 48 h; series mostly up to 57.5 µM
Summary of the method: as §1

[3] = tested on: OV90; test: as above; conditions: Gynecologic cancer cell panel viability, ATPlite luminescence, 48 h; series mostly up to 57.5 µM
Summary of the method: as §1

[4] = tested on: PA-1; test: as above; conditions: Gynecologic cancer cell panel viability, ATPlite luminescence, 48 h; series mostly up to 57.5 µM
Summary of the method: as §1

[5] = tested on: SKOV3; test: as above; conditions: Gynecologic cancer cell panel viability, ATPlite luminescence, 48 h; series mostly up to 57.5 µM
Summary of the method: as §1

[6] = tested on: Tov-21-G; test: as above; conditions: Gynecologic cancer cell panel viability, ATPlite luminescence, 48 h; series mostly up to 57.5 µM
Summary of the method: as §1

[7] = tested on: Tov112D; test: as above; conditions: Gynecologic cancer cell panel viability, ATPlite luminescence, 48 h; series mostly up to 57.5 µM
Summary of the method: as §1

[8] = Drug repurposing screens with cells derived from glioblastoma tumor samples (AID 1345199); conditions: GBM patient neurospheres viability, ATP luminescence, 48 h; further: nearly all actives have a fitted effect of over 40% in size
Summary of the method: (§2)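 Primary testing used CD133+ neurospheres from four GBM patients, seven concentrations, 48 h exposure and ATP-based viability; confirmation added three slower-growing patient lines.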

[9] = tested on: astro; test: as above; conditions: viability, ATP luminescence, 48 h; series mostly up to 45.9 µM
Summary of the method: as §2

[10] = at 45.9 µM (top of the series), tumour line B
[11] = at 45.9 µM (top of the series), tumour line D
[12] = at 46 µM (top of the series), tumour line A
[13] = at 46.1 µM (top of the series), tumour line C
[14] = at 20 µM (top of the series), tumour line C
[15] = at 21.2 µM (top of the series), tumour line B
[16] = at 21.2 µM (top of the series), tumour line D
[17] = at 21.3 µM (top of the series), tumour line A
On the % scale 0 is the no-effect control and ±100 the full control effect.

CC(=O)Nc1ccc(OC(=O)c2ccccc2OC(C)=O)cc1
inactive: Potency [1] | Potency [2] | Potency [3] | Potency [4] | Potency [5] | Potency [6] | Potency [7] | activity, negative = cell killing [8, 10] -12.4% | activity, negative = cell killing [8, 11] -13.4% | activity, negative = cell killing [8, 12] -15.3% | activity, negative = cell killing [8, 13] -16.9% | Potency [9]

O=C(O)P(=O)(O)O
inactive: Potency [1] | Potency [2] | Potency [3] | Potency [4] | Potency [5] | Potency [6] | Potency [7] | activity, negative = cell killing [8, 10] -0.165% | activity, negative = cell killing [8, 11] -25% | activity, negative = cell killing [8, 12] -23.7% | activity, negative = cell killing [8, 13] 21.2% | Potency [9]

CC(=O)Oc1ccc(C)cc1
inactive: Potency [1] | Potency [2] | Potency [3] | Potency [4] | Potency [5] | Potency [6] | Potency [7] | activity, negative = cell killing [8, 10] -11.7% | activity, negative = cell killing [8, 11] -7.35% | activity, negative = cell killing [8, 12] -28.8% | activity, negative = cell killing [8, 13] -10.6% | Potency [9]

CCN1CCN(C(=O)N[C@@H](C(=O)N[C@@H]2C(=O)N3C(C(=O)O)=C(CSc4nnnn4C)CS[C@H]23)c2ccc(O)cc2)C(=O)C1=O
inactive: Potency [1] | Potency [2] | Potency [3] | Potency [4] | Potency [5] | Potency [6] | Potency [7] | activity, negative = cell killing [8, 10] -8.4% | activity, negative = cell killing [8, 11] 9.51% | activity, negative = cell killing [8, 12] -15% | activity, negative = cell killing [8, 13] 0.963% | Potency [9]

Nc1ccc(S(=O)(=O)Nc2cnc3ccccc3n2)cc1
inactive: Potency [1] | Potency [2] | Potency [3] | Potency [4] | Potency [5] | Potency [6] | Potency [7] | activity, negative = cell killing [8, 10] 0.475% | activity, negative = cell killing [8, 11] 3.34% | activity, negative = cell killing [8, 12] -15.8% | activity, negative = cell killing [8, 13] 4.45% | Potency [9]

CCC(Cc1c(I)cc(I)c(N)c1I)C(=O)O (stereo not given)
inactive: Potency [1] | Potency [2] | Potency [3] | Potency [4] | Potency [5] | Potency [6] | Potency [7] | activity, negative = cell killing [8, 14] 4.71% | activity, negative = cell killing [8, 15] 4.87% | activity, negative = cell killing [8, 16] 3.32% | activity, negative = cell killing [8, 17] -20% | Potency [9]

NS(=O)(=O)c1cc2c(cc1Cl)NC(CC1CCCC1)NS2(=O)=O (stereo not given)
inactive: Potency [1] | Potency [2] | Potency [3] | Potency [4] | Potency [5] | Potency [6] | Potency [7] | activity, negative = cell killing [8, 14] -10.8% | activity, negative = cell killing [8, 15] -9.27% | activity, negative = cell killing [8, 16] -11% | activity, negative = cell killing [8, 17] -13.5% | Potency [9]

OCc1ccccn1
inactive: Potency [1] | Potency [2] | Potency [3] | Potency [4] | Potency [5] | Potency [6] | Potency [7] | activity, negative = cell killing [8, 10] -0.907% | activity, negative = cell killing [8, 11] 14.9% | activity, negative = cell killing [8, 12] -24% | activity, negative = cell killing [8, 13] -5.53% | Potency [9]

CC(C)[C@@H]1CC[C@@H](C)CC1=O
inactive: Potency [1] | Potency [2] | Potency [3] | Potency [4] | Potency [5] | Potency [6] | Potency [7] | activity, negative = cell killing [8, 10] -6.28% | activity, negative = cell killing [8, 11] -8.45% | activity, negative = cell killing [8, 12] -24.9% | activity, negative = cell killing [8, 13] -8.42% | Potency [9]

COc1cc(C(=O)NCc2ccc(OCCN(C)C)cc2)cc(OC)c1OC
inactive: Potency [1] | Potency [2] | Potency [3] | Potency [4] | Potency [5] | Potency [6] | Potency [7] | activity, negative = cell killing [8, 14] -15.6% | activity, negative = cell killing [8, 15] -6.09% | activity, negative = cell killing [8, 16] -9.89% | activity, negative = cell killing [8, 17] -23.1% | Potency [9]

COc1cc(O)c(C(=O)c2ccccc2)cc1S(=O)(=O)O
inactive: Potency [1] | Potency [2] | Potency [3] | Potency [4] | Potency [5] | Potency [6] | Potency [7] | activity, negative = cell killing [8, 10] -4.01% | activity, negative = cell killing [8, 11] -5.06% | activity, negative = cell killing [8, 12] -20.9% | activity, negative = cell killing [8, 13] 6.07% | Potency [9]

CCN[C@@H]1C[C@H](N)[C@@H](OC2OC(CN)=CCC2N)[C@H](O)[C@H]1O[C@H]1OC[C@](C)(O)[C@H](NC)[C@H]1O (stereo not given in full)
inactive: activity change, negative = cytotoxicity [1] 3.5% [at 0.462 µM] | activity change, negative = cytotoxicity [2] 13.2% [at 0.462 µM] | activity change, negative = cytotoxicity [3] -4.98% [at 0.462 µM] | activity change, negative = cytotoxicity [4] 0.807% [at 0.462 µM] | activity change, negative = cytotoxicity [5] -8.65% [at 0.462 µM] | activity change, negative = cytotoxicity [6] 7.74% [at 0.462 µM] | activity change, negative = cytotoxicity [7] -3.87% [at 0.462 µM] | activity, negative = cell killing [8, 10] -4.35% | activity, negative = cell killing [8, 11] 14.1% | activity, negative = cell killing [8, 12] -22.3% | activity, negative = cell killing [8, 13] -13.2% | Potency [9]

C[C@@H](O)[C@H]1C(=O)N2C(C(=O)O)=C(S[C@@H]3CN[C@H](CNS(N)(=O)=O)C3)[C@H](C)[C@H]12
inactive: Potency [1] | Potency [2] | Potency [3] | Potency [4] | Potency [5] | Potency [6] | Potency [7] | activity, negative = cell killing [8, 10] -1.99% | activity, negative = cell killing [8, 11] 1.38% | activity, negative = cell killing [8, 12] -14.9% | activity, negative = cell killing [8, 13] -16.7% | Potency [9]

CC(C)Cc1ccc(CC(=O)O)cc1
inactive: Potency [1] | Potency [2] | Potency [3] | Potency [4] | Potency [5] | Potency [6] | Potency [7] | activity, negative = cell killing [8, 10] -12.1% | activity, negative = cell killing [8, 11] -2.06% | activity, negative = cell killing [8, 12] -12.4% | activity, negative = cell killing [8, 13] 9.2% | Potency [9]

COc1cc(C(=S)N2CCOCC2)ccc1O
inactive: Potency [1] | Potency [2] | Potency [3] | Potency [4] | Potency [5] | Potency [6] | Potency [7] | activity, negative = cell killing [8, 10] -7.92% | activity, negative = cell killing [8, 11] 6.32% | activity, negative = cell killing [8, 12] -27.5% | activity, negative = cell killing [8, 13] -22.1% | Potency [9]
